In PubChem BioAssay (NCI):
About 83,000 compounds went through this panel and 20% of them were active in at least one assay; those are over-represented in the sample as a whole.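 Activity criterion: percent growth below 10, measured after cells in 96-well plates were exposed to a single compound concentration for 48 hours.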 Active and inactive are the calls of the source.

How the values were obtained:
Assay in all cases: NCI-60 one-dose screen, 48 h (100 = growth as untreated, 0 = no growth, -100 = all killed)
Details in all cases: 10 µM unless noted
[1] = tested on: HCT-15 colon
[2] = tested on: HT29 colon
[3] = tested on: SNB-75 CNS
[4] = tested on: SNB-19 CNS
[5] = tested on: U251 CNS
[6] = tested on: PC-3 prostate
[7] = tested on: SK-MEL-5 melanoma
[8] = tested on: UACC-62 melanoma
[9] = tested on: LOX IMVI melanoma
[10] = tested on: SK-MEL-28 melanoma
[11] = tested on: SK-MEL-2 melanoma
[12] = tested on: EKVX NSCLC
[13] = tested on: SN12C renal
[14] = tested on: UO-31 renal
[15] = tested on: TK-10 renal
[16] = tested on: ACHN renal
[17] = tested on: CAKI-1 renal
[18] = tested on: A498 renal
[19] = tested on: CCRF-CEM leukemia
[20] = tested on: MOLT-4 leukemia

Measured: growth

CCOC(=O)c1c(C(=O)c2cn(C)c3ccc(Br)cc23)c(-c2cn(C)c3ccc(Br)cc23)n(NC(=O)OC(C)(C)C)c1C
active: [3] -27.3% [100 µM]
inactive: [1] 89% [100 µM] | [2] 90.5% [100 µM] | [4] 50.8% [100 µM] | [5] 60.7% [100 µM] | [6] 61.8% [100 µM] | [7] 90.6% [100 µM] | [8] 65.7% [100 µM] | [9] 78% [100 µM] | [10] 107% [100 µM] | [11] 57.8% [100 µM] | [12] 80.5% [100 µM] | [13] 92% [100 µM] | [14] 58.7% [100 µM] | [15] 69.2% [100 µM] | [16] 78.9% [100 µM] | [17] 43.9% [100 µM] | [18] 87.2% [100 µM] | [19] 102% [100 µM] | [20] 99.5% [100 µM]

C=CCN=c1sc2c(n1NC(=O)c1cc3ccc1CCc1ccc(cc1)CC3)C(=O)c1ccccc1C2=O
inactive: [2] 26.1% | [15] 58.3% | [17] 20.3% | [18] 56%
active: [1] -68.3% | [3] -94.6% | [4] 4.59% | [5] 0.221% | [6] 0.37% | [7] -98.5% | [8] -36% | [9] -80.3% | [10] -35.4% | [11] -17.3% | [12] -20.2% | [13] -96.6% | [14] -35.2% | [16] -95.3% | [19] -3.65% | [20] -15.5%

COc1ccc(/C=C/C(=O)c2cccc(OCCCCOc3cccc(C(=O)/C=C/c4ccc(OC)c(OC)c4)c3)c2)cc1OC
inactive: [1] 80.9% | [2] 92% | [3] 67.8% | [4] 81.6% | [5] 84.8% | [6] 67% | [8] 57.7% | [9] 61.7% | [10] 86% | [11] 81.2% | [12] 55% | [13] 79.9% | [14] 62% | [15] 114% | [16] 77.8% | [17] 74.2% | [18] 79.9% | [19] 62.7% | [20] 62.8%
active: [7] 9.83%

C=CCc1c(O)c(C(=O)/C=C/c2ccccc2)c(OC)c2ccoc12
active: [18] -10.9%
inactive: [1] 39.6% | [2] 27.9% | [3] 72.9% | [4] 46.6% | [5] 26.8% | [6] 33.9% | [7] 33.3% | [8] 41.3% | [9] 35.2% | [10] 64.6% | [11] 11.5% | [12] 64.6% | [13] 57% | [14] 50.9% | [15] 38.8% | [16] 51.7% | [17] 13.1% | [19] 21.3% | [20] 15.3%

O=C(Nc1ccc(Oc2cccc(F)c2)c(Cl)c1)c1cccnc1
inactive: [1] 29.9% | [2] 12.7% | [4] 42.6% | [5] 32.5% | [6] 24.6% | [8] 31.2% | [9] 52.8% | [10] 54% | [11] 36.5% | [12] 49.6% | [13] 36.4% | [14] 39.7% | [15] 59.9% | [16] 35.2% | [17] 32.5% | [19] 24% | [20] 40.2%
active: [3] 7.85% | [7] -24% | [18] 4.16%

O=C(CN1C(=O)S/C(=C\c2ccccc2)C1=O)Nc1ncc(Cc2ccccc2Cl)s1
inactive: [1] 92.3% | [2] 109% | [3] 81.9% | [4] 101% | [5] 95% | [6] 79% | [7] 98.2% | [8] 85.6% | [9] 87.9% | [10] 119% | [11] 102% | [12] 108% | [13] 102% | [14] 75.1% | [15] 103% | [16] 92% | [17] 78.2% | [18] 112% | [19] 97.7% | [20] 85.9%

O=c1c2ccccc2n2cnc3ccc(Cl)c1c32
inactive: [1] 66.4% | [2] 73.4% | [3] 100% | [4] 83.8% | [5] 78.4% | [6] 85.2% | [7] 77% | [8] 64.6% | [9] 62.8% | [10] 92.2% | [11] 96.5% | [12] 62.7% | [13] 76.1% | [14] 44.8% | [15] 49.2% | [16] 50.5% | [17] 43.1% | [18] 54.1% | [19] 95.7% | [20] 89%

Cc1cccc(CNc2c3ccccc3nc3ccccc23)c1
active: [2] 5.15% | [9] 6.25% | [18] -2.22% | [20] 2.32%
inactive: [1] 15.9% | [3] 37% | [4] 29.7% | [5] 23.7% | [6] 24.9% | [7] 19.8% | [8] 42.8% | [10] 58.8% | [11] 38% | [12] 44.5% | [13] 26.1% | [14] 14.7% | [15] 38.4% | [16] 15.8% | [17] 17.7% | [19] 14.8%

C#CCOC(=O)/C=C/c1cn(-c2ccccc2)nc1-c1ccc(OC)cc1
inactive: [1] 94.1% | [2] 83.2% | [3] 66.6% | [4] 99.5% | [5] 83.1% | [6] 83.4% | [7] 92% | [8] 85.4% | [9] 83.6% | [10] 115% | [11] 90.4% | [12] 93.4% | [13] 77.3% | [14] 54% | [15] 91.6% | [16] 77% | [17] 67.6% | [18] 81.7% | [19] 97.5% | [20] 75.8%

CCN1C(=S)N(c2ccccc2)C2NC(=S)N(/N=C/C=C/c3ccccc3OC)C21 (stereo not given)
active: [2] 1.16% | [3] -1.02% | [5] 3.1% | [18] 1.17% | [19] 9.27% | [20] 9.49%
inactive: [1] 12.9% | [4] 31.3% | [6] 30.1% | [7] 14.1% | [8] 25.7% | [9] 15.4% | [10] 47.8% | [11] 32.8% | [12] 48.2% | [13] 24.6% | [14] 44% | [15] 68.6% | [16] 33.3% | [17] 27.7%

CCCCCCCCCc1ccc(OCCOCCOCCOCCOCCOCCOCCOCCOCCO)cc1
active: [6] 9.37% | [7] -77.3% | [9] 7.91% | [11] 7.03% | [18] -5.27% | [19] -22.2% | [20] -17.6%
inactive: [1] 10.4% | [2] 15.2% | [3] 36.6% | [4] 28.6% | [5] 16.4% | [8] 11.7% | [10] 34.4% | [12] 15.5% | [13] 13% | [14] 12.8% | [15] 23.1% | [16] 18.9% | [17] 13.6%

O=S(=O)(c1ccccc1)n1cc2c(c1)-c1nc(Nc3ncccn3)sc1CC2
active: [3] -16%
inactive: [1] 68.7% | [2] 66.2% | [4] 78.5% | [5] 46.2% | [6] 65.5% | [7] 35.4% | [8] 63.6% | [9] 10.1% | [10] 73.9% | [11] 65.2% | [12] 72.4% | [13] 57.2% | [14] 41.3% | [15] 64.3% | [16] 22.9% | [17] 66.8% | [18] 43.7% | [19] 73.1% | [20] 83.7%

Cc1ccccc1/C=C/C(=O)c1cccc(OCCCOc2cccc(C(=O)/C=C/c3ccccc3C)c2)c1
inactive: [1] 87.2% [3 µM] | [2] 79.6% [3 µM] | [3] 86.1% [3 µM] | [4] 97.1% [3 µM] | [5] 76.1% [3 µM] | [6] 88.8% [3 µM] | [7] 99.5% [3 µM] | [8] 80.2% [3 µM] | [9] 67.5% [3 µM] | [10] 112% [3 µM] | [11] 102% [3 µM] | [12] 95.1% [3 µM] | [13] 91.8% [3 µM] | [14] 82.8% [3 µM] | [15] 108% [3 µM] | [16] 102% [3 µM] | [17] 77.5% [3 µM] | [18] 104% [3 µM] | [19] 96.2% [3 µM] | [20] 90% [3 µM]

Cc1cccc(/C=C/c2c(C(=O)/C=C/c3ccccc3)c(C)nc3ccccc23)c1
active: [1] -58.8% | [2] -24.2% | [3] -9.89% | [4] -80.5% | [5] -94.1% | [6] 8.27% | [7] -58.1% | [8] -67.3% | [9] -86.1% | [10] -61.8% | [11] -60.8% | [12] 0.995% | [13] -44.3% | [14] -94.2% | [15] -6.55% | [16] -23% | [17] -36.2% | [18] -38.2% | [19] 6.17% | [20] 5.83%

N#Cc1nc(-c2ccccc2)oc1S(=O)(=O)N1CCN(c2ccccc2)CC1
inactive: [1] 44.2% | [2] 86.5% | [3] 66.7% | [4] 99.6% | [5] 98.9% | [6] 94.9% | [7] 90% | [8] 84.4% | [9] 39.7% | [10] 106% | [11] 84.4% | [12] 116% | [13] 88% | [14] 84.5% | [15] 104% | [16] 102% | [17] 109% | [18] 95.1% | [20] 12.2%
active: [19] 2.42%
